# Publication PMC11062922 (Nature Chemical Biology, 2023)
# Read-outs that look alike come from different tables or passages of the source.
# Columns and labels:
# Parameters in all cases: species or system human, MV4-11 + K-562 + COLO205 + SK-N-BE2 + OVCAR-8
# AURKA = settings: read-out: apparent Kd; compound concentrations: 100 nM and 1000 nM (sheet 'Samples'), CATDS: 9.8241479768662494E-3; n = 1
# CDK7 = settings: read-out: apparent Kd; compound concentrations: 100 nM and 1000 nM (sheet 'Samples'), CATDS: 2.7171532019021599E-2; n = 1
# EPHA4 = settings: read-out: apparent Kd, n = 1
# EPHB3 = settings: read-out: apparent Kd, n = 1
# EPHB4 = settings: read-out: apparent Kd, n = 1
# NUAK1 = settings: read-out: apparent Kd, compound concentrations: 100 nM and 1000 nM (sheet 'Samples'), n = 1
# PKN3 = settings: read-out: apparent Kd; compound concentrations: 100 nM and 1000 nM (sheet 'Samples'), CATDS: 1.04428727598351E-2; n = 1
# PRKAG1 = settings: read-out: apparent Kd; compound concentrations: 100 nM and 1000 nM (sheet 'Samples'), CATDS: 1.42415287056141E-2; n = 1
# STK10 = settings: read-out: apparent Kd, compound concentrations: 100 nM and 1000 nM (sheet 'Samples'), n = 1
# PIK3CG = settings: read-out: apparent Kd; compound concentrations: 100 nM and 1000 nM (sheet 'Samples'), CATDS: 5.9148900132827802E-2; n = 1
# PIM2 = settings: read-out: apparent Kd, n = 1
# ACVR2B = settings: read-out: apparent Kd, compound concentrations: 100 nM and 1000 nM (sheet 'Samples'), n = 1
# BMPR1A = settings: read-out: apparent Kd, n = 1
# SYK = settings: read-out: apparent Kd, compound concentrations: 100 nM and 1000 nM (sheet 'Samples'), n = 1
# LIMK1 = settings: read-out: apparent Kd, n = 1
# TGFBR2 = settings: read-out: apparent Kd, n = 1
# CDK4 = settings: read-out: apparent Kd; compound concentrations: 100 nM and 1000 nM (sheet 'Samples'), CATDS: 1.3251728133645901E-2; n = 1
# ABCD3 = settings: read-out: apparent Kd; compound concentrations: 100 nM and 1000 nM (sheet 'Samples'), CATDS: 5.3363712768055301E-2; n = 1
# [1] = compound concentrations:100 nM and 1000 nM (sheet 'Samples')
structure (smiles),measurement,setting,value
O=C1N=C(NCc2cccs2)SC1Cc1ccc2ncccc2c1 (stereo not drawn) [RO4629078-000],potency estimated from few doses,AURKA,700 nM
same,potency estimated from few doses,CDK7,112 nM
same,potency estimated from few doses,"EPHA4; compound concentrations: 100 nM and 1000 nM (sheet 'Samples'), CATDS: 1.66325304555619E-2",238 nM
same,potency estimated from few doses,"EPHB3; compound concentrations: 100 nM and 1000 nM (sheet 'Samples'), CATDS: 9.3855974911044807E-3",790 nM
same,potency estimated from few doses,"EPHB4; compound concentrations: 100 nM and 1000 nM (sheet 'Samples'), CATDS: 2.1087498416613601E-2",162 nM
same,potency estimated from few doses,NUAK1; CATDS: 9.4682639487438207E-3,771 nM
same,potency estimated from few doses,PKN3,602 nM
same,potency estimated from few doses,PRKAG1,314 nM
same,potency estimated from few doses,STK10; CATDS: 8.8435588705339796E-3,935 nM
O=C1N=C(NCCc2cccc(Cl)c2)S/C1=C\c1ccc2ncccc2c1 [RO4509201-000],potency estimated from few doses,PIK3CG,1370 nM
same,potency estimated from few doses,"PIM2; compound concentrations: 100 nM and 1000 nM (sheet 'Samples'), CATDS: 5.4743223774465499E-2",1820 nM
Cc1ccc(O)cc1Nc1ccnc2cc(-c3ccc(CN4CCCCC4)o3)ccc12 [GW557777X],potency estimated from few doses,ACVR2B; CATDS: 2.4906220143484401E-2,45.3 nM
same,potency estimated from few doses,"BMPR1A; compound concentrations: 100 nM and 1000 nM (sheet 'Samples'), CATDS: 1.65124596245807E-2",269 nM
same,potency estimated from few doses,"EPHA4; compound concentrations: 100 nM and 1000 nM (sheet 'Samples'), CATDS: 4.01782030303919E-2",10.4 nM
same,potency estimated from few doses,"EPHB3; compound concentrations: 100 nM and 1000 nM (sheet 'Samples'), CATDS: 2.1562283576004201E-2",78.2 nM
same,potency estimated from few doses,"EPHB4; compound concentrations: 100 nM and 1000 nM (sheet 'Samples'), CATDS: 5.8010916452344102E-2",4.17 nM
same,potency estimated from few doses,SYK; CATDS: 1.2716705388879999E-2,1860 nM
CCN(CC)CCOc1ccc(Nc2ncc3cc(-c4c(Cl)cccc4Cl)c(=O)n(C)c3n2)cc1 [SB-601273],potency estimated from few doses,BMPR1A; [1],538 nM
same,potency estimated from few doses,EPHA4; [1],162 nM
same,potency estimated from few doses,EPHB3; [1],1220 nM
same,potency estimated from few doses,EPHB4; [1],30.2 nM
same,potency estimated from few doses,LIMK1; [1],1110 nM
same,potency estimated from few doses,TGFBR2; [1],1260 nM
Nc1nc(-c2ccc3c(N)n[nH]c3c2)cc(N2CCCCC2)n1 [GSK2228768A],potency estimated from few doses,PIM2; [1],1410 nM
CC(C)c1nc(-c2cccc(NS(=O)(=O)c3ccccc3)c2)c(-c2ccnc(Nc3ccc4c(c3)CN(C)CC4)n2)s1 [GSK1649598A],potency estimated from few doses,CDK4,1400 nM
same,potency estimated from few doses,"LIMK1; compound concentrations: 100 nM and 1000 nM (sheet 'Samples'), CATDS: 7.0535341813333999E-2",38.5 nM
Cc1cccc(Nc2nc(NCCN)ncc2C(N)=O)c1 [GSK1292139B],potency estimated from few doses,NUAK1; CATDS: 0.100745572773025,611 nM
same,potency estimated from few doses,SYK; CATDS: 7.0539324655896005E-2,1500 nM
Cl.Cl.Cl.c1ccc(Oc2ccc(Nc3ccnc4cc(-c5ccc(CN6CCNCC6)o5)ccc34)cc2)nc1.c1ccc(Oc2ccc(Nc3ccnc4cc(-c5ccc(CN6CCNCC6)o5)ccc34)cc2)nc1 [GW567142A],potency estimated from few doses,SYK; CATDS: 1.6781429181419099E-2,2160 nM
CS(=O)(=O)CCNCc1ccc(-c2ccc3ncnc(Nc4ccc(OCc5cccc(F)c5)c(C(F)(F)F)c4)c3c2)o1 [GW576484X],potency estimated from few doses,ABCD3,1700 nM
same,potency estimated from few doses,"EPHB3; compound concentrations: 100 nM and 1000 nM (sheet 'Samples'), CATDS: 4.6783581960199903E-2",2310 nM
same,potency estimated from few doses,"PIM2; compound concentrations: 100 nM and 1000 nM (sheet 'Samples'), CATDS: 6.5177951129736497E-2",1150 nM
Cc1ccc(O)cc1Nc1ccnc2ccc(C(C)(C)C)cc12 [GW856805X],potency estimated from few doses,ACVR2B; CATDS: 2.76899291361602E-2,1250 nM
same,potency estimated from few doses,"EPHA4; compound concentrations: 100 nM and 1000 nM (sheet 'Samples'), CATDS: 7.4195620286495498E-2",22 nM
same,potency estimated from few doses,"EPHB3; compound concentrations: 100 nM and 1000 nM (sheet 'Samples'), CATDS: 6.3203902610818402E-2",31.7 nM
same,potency estimated from few doses,"EPHB4; compound concentrations: 100 nM and 1000 nM (sheet 'Samples'), CATDS: 0.113366992887299",9.72 nM
same,potency estimated from few doses,"TGFBR2; compound concentrations: 100 nM and 1000 nM (sheet 'Samples'), CATDS: 3.9995494154685202E-2",130 nM
Cc1cc(O)cc(C)c1/C=C/c1cncc(-c2nn[nH]n2)c1.Cl [GW441806A],potency estimated from few doses,"BMPR1A; compound concentrations: 100 nM and 1000 nM (sheet 'Samples'), CATDS: 4.5522705937236799E-2",1370 nM
same,potency estimated from few doses,STK10; CATDS: 4.0928454430712802E-2,2050 nM
